Measured values as given in PubChem BioAssay (NCI).
The panel holds about 79,000 compounds, 15% with a hit somewhere; the sample as a whole holds those more often. Active and inactive are the calls of the source. Cut-off read from the data, not from the text of the source: active = growth inhibition above about 70%; inactive = the rest.

Key:
[1] = NCI Yeast Anticancer Drug Screen. Data for the rad50 strain (AID 155);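 note: 0% = growth of vehicle-only cultures of the same strain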; details: S. cerevisiae rad50 strain growth inhibition, active compounds read high
Method in brief: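 DNA repair mutant yeast, compound exposure, growth read-out; inhibition is taken relative to vehicle.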

[2] = NCI Yeast Anticancer Drug Screen. Data for the mec2-1 strain (AID 157); details: S. cerevisiae mec2-1 strain, active compounds read high
Method in brief: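 Vehicle-treated cultures served as reference for growth inhibition of compound-exposed mec2-1 yeast.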

[3] = NCI Yeast Anticancer Drug Screen. Data for the sgs1 mgt1 strain (AID 161);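 note: 0% = growth of cultures given vehicle only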; details: S. cerevisiae sgs1 mgt1 strain, active compounds read high
Method in brief: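 Test agents were incubated with a DNA-repair-mutant yeast strain. Growth was then read and compared against vehicle-treated controls.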

[4] = NCI Yeast Anticancer Drug Screen. Data for the cln2 rad14 strain (AID 165);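 note: 0% = growth equal to vehicle treated cultures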; details: S. cerevisiae cln2 rad14 strain, active compounds read high
Method in brief: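 Each compound was tested on cln2 rad14 yeast. Inhibition of growth was calculated against vehicle-exposed controls.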

[5] = NCI Yeast Anticancer Drug Screen. Data for the bub3 strain (AID 167); details: S. cerevisiae bub3 mutant strain, active compounds read high
Method in brief: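 In this screen, a yeast mutant lacking normal mitotic checkpoint function is challenged with compound. Relative growth versus vehicle gives the inhibition value.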

[6] = NCI Yeast Anticancer Drug Screen. Data for the mlh1 rad18 strain (AID 175); details: S. cerevisiae mlh1 rad18 strain growth inhibition, active compounds read high
Method in brief: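 Vehicle-treated cultures served as the reference for growth inhibition in a yeast strain carrying DNA damage repair alterations exposed to each compound.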

[7] = at 5.0 µM (retest, dose inferred, filed as 0.5)
[8] = at 50.0 µM (retest, dose inferred, filed as 5.0)

Measured: growth inhibition

CCOC(=O)c1c(O)c(C)c(=O)n2c1[nH]c1cc(C)c(C)cc12
inactive: [1]; [7] -1% | [1]; [8] 12% | [1]; at 50.0 µM -6.75% | [2]; [7] 10% | [2]; [8] 33% | [2]; at 50.0 µM -6.85% | [3]; [7] 12% | [3]; [8] 29% | [3]; at 50.0 µM -6.5% | [4]; [7] -4% | [4]; [8] 2% | [4]; at 50.0 µM -21.3% | [5]; [7] -6% | [5]; [8] 14% | [5]; at 50.0 µM -43.9% | [6]; [7] -4% | [6]; [8] 38% | [6]; at 50.0 µM -10.6%

Clc1ccc(/C(=C/c2ccccc2)Cn2ccnc2)cc1
inactive: [2]; [7] 64%
active: [1]; [7] 88% | [1]; [8] 93% | [1]; at 50.0 µM 75.6% | [2]; [8] 86% | [2]; at 50.0 µM 78.8% | [3]; [7] 86% | [3]; [8] 90% | [3]; at 50.0 µM 75% | [4]; [7] 85% | [4]; [8] 83% | [4]; at 50.0 µM 70.5% | [5]; [7] 70% | [5]; [8] 93% | [5]; at 50.0 µM 81% | [6]; [7] 83% | [6]; [8] 90% | [6]; at 50.0 µM 78.5%

CCOC(=O)C1=C(C)Oc2cc3c(cc2C1c1cc(OC)c(OC)c(OC)c1)OCO3 (stereo not given)
inactive: [1]; [7] 8% | [1]; [8] 40% | [1]; at 50.0 µM 54.6% | [2]; [7] 11% | [2]; [8] 64% | [2]; at 50.0 µM 28.9% | [3]; [7] -1% | [3]; [8] 37% | [3]; at 50.0 µM 47.3% | [4]; [7] 11% | [4]; at 50.0 µM 19.1% | [5]; [7] 36% | [5]; at 50.0 µM 55.6% | [6]; [7] 12% | [6]; at 50.0 µM 45.8%
active: [4]; [8] 89% | [5]; [8] 94% | [6]; [8] 83%

Nc1c(C(=O)Nc2ccccc2)[n+]([O-])c2ccccc2[n+]1[O-]
active: [1]; [8] 73% | [1]; at 50.0 µM 98.2% | [2]; at 50.0 µM 97.7% | [3]; [8] 88% | [3]; at 50.0 µM 98% | [4]; [8] 78% | [4]; at 50.0 µM 97.2% | [5]; [8] 90% | [5]; at 50.0 µM 98.7% | [6]; [8] 91% | [6]; at 50.0 µM 98.2%
inactive: [1]; [7] -2% | [2]; [7] -3% | [2]; [8] 60% | [3]; [7] 1% | [4]; [7] -8% | [5]; [7] -4% | [6]; [7] -4%

c1ccc2c(c1)Sc1nccc3ccnc-2c13
active: [1]; [7] 92% | [1]; [8] 95% | [1]; at 50.0 µM 82.3% | [2]; [8] 93% | [2]; at 50.0 µM 79.3% | [3]; [8] 92% | [3]; at 50.0 µM 80.7% | [4]; [8] 88% | [4]; at 50.0 µM 72.8% | [5]; [8] 92% | [5]; at 50.0 µM 79.7% | [6]; [8] 91% | [6]; at 50.0 µM 79.2%
inactive: [2]; [7] 28% | [3]; [7] 23% | [4]; [7] 10% | [5]; [7] 25% | [6]; [7] 50%

CCCCCCCCCCCCO
active: [6]; at 50.0 µM 76.4%
inactive: [1]; [7] 10% | [1]; [8] 23% | [1]; at 50.0 µM 64.4% | [2]; [7] 9% | [2]; [8] 24% | [2]; at 50.0 µM 42% | [3]; [7] -4% | [3]; [8] 28% | [3]; at 50.0 µM 60.8% | [4]; [7] 0% | [4]; [8] 12% | [4]; at 50.0 µM -4.65% | [5]; [7] -6% | [5]; [8] 51% | [5]; at 50.0 µM 2.85% | [6]; [7] 12% | [6]; [8] 55%

Nc1ccc(C(=O)/C=C/c2ccccc2O)cc1
inactive: [1]; [7] -3% | [1]; [8] 37% | [1]; at 50.0 µM -21.9% | [2]; [7] -5% | [2]; [8] 2% | [2]; at 50.0 µM 28.1% | [3]; [7] 15% | [3]; [8] -1% | [3]; at 50.0 µM -9% | [4]; [7] -19% | [4]; [8] -14% | [4]; at 50.0 µM 2.4% | [5]; [7] -19% | [5]; [8] 23% | [5]; at 50.0 µM -15.8% | [6]; [7] -6% | [6]; [8] -1% | [6]; at 50.0 µM -1.15%

N/C(=N\N=C/c1ccc(O)c(O)c1O)NO
inactive: [1]; [7] -2% | [1]; [8] 26% | [1]; at 50.0 µM 41.1% | [2]; [7] 5% | [2]; [8] 21% | [2]; at 50.0 µM 17.8% | [3]; [7] -7% | [3]; [8] 8% | [3]; at 50.0 µM 28.5% | [4]; [7] -2% | [4]; [8] -6% | [4]; at 50.0 µM 17.7% | [5]; [7] -4% | [5]; [8] -3% | [5]; at 50.0 µM 4.2% | [6]; [7] -5% | [6]; [8] 7% | [6]; at 50.0 µM 64.7%

CCCCCN(CCCCC)CCCNc1ccc(C)c2sc3ccccc3c(=O)c12
active: [1]; [7] 98% | [1]; [8] 96% | [1]; at 50.0 µM 98.4% | [2]; [7] 99% | [2]; [8] 98% | [2]; at 50.0 µM 99% | [3]; [7] 99% | [3]; [8] 98% | [3]; at 50.0 µM 99% | [4]; [7] 99% | [4]; [8] 95% | [4]; at 50.0 µM 95% | [5]; [7] 99% | [5]; [8] 96% | [5]; at 50.0 µM 98% | [6]; [7] 99% | [6]; [8] 97% | [6]; at 50.0 µM 97.5%

COC(=O)/C(C#N)=C1\NC(=O)CC(c2ccccc2)C1C#N (stereo not given)
inactive: [1]; [7] 12% | [1]; [8] 20% | [1]; at 50.0 µM -25.2% | [2]; [7] 9% | [2]; [8] 16% | [2]; at 50.0 µM -27.1% | [3]; [7] 21% | [3]; [8] 20% | [3]; at 50.0 µM 9.25% | [4]; [7] 5% | [4]; [8] 19% | [4]; at 50.0 µM -1.3% | [5]; [7] 10% | [5]; [8] 13% | [5]; at 50.0 µM -0.9% | [6]; [7] 23% | [6]; [8] 18% | [6]; at 50.0 µM -16.7%
